# TDP1 cell CPT: growth inhibition of DT40 Tdp1-/-;hTDP1 cells with camptothecin (screen for TDP1 inhibitors); 420,000 tested, 12% active; Potency, µM (highest dose often 46.2 µM), for the others: at the highest dose activity change, negative = growth inhibition, actives largely listed as inhibitors; AID 686979; chicken DT40 Tdp1-/-;hTDP1 cells + 20 nM CPT, ATP luminescence, 48 h; further: potency means the concentration at half of the fitted maximal effect; nearly all actives have a fitted effect of over 55% in size
#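 Chicken DT40 Tdp1-/- cells complemented with human TDP1, 400 cells/well, exposed to compounds plus 20 nM camptothecin for at least 48 h at 37 C; viability read as ATP content by CellTiter-Glo luminescence.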
# Six1-Eya2 inh: blocks human Six1 binding to Eya2; Q15475+O00167; AID 651725; activity change, % (test concentration not listed); AlphaScreen GST-Six1/His-Eya2 binding, biochemical; active compounds read low; 360,000 tested, 0.56% active; in the data active means activity change below about -65%; inconclusive means mostly about -30% to -63%
#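 AlphaScreen with GST-Six1 and His-Eya2 (5X mix: 250 nM and 500 nM), glutathione donor and nickel acceptor beads; buffer 50 mM Tris pH 8.0, 300 mM NaCl, 1 mM TCEP; 1 h at 37 C in the dark.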
# TDP1 inh: TDP1 (human) enzyme inhibition; Q9NUW8; recombinant TDP1, AlphaScreen DNA substrate cleavage; Potency, µM (highest dose often 130 µM), for inactives: at the highest dose activity change, negative = inhibition, hits mostly inhibitors; 350,000 tested, 0.28% active; AID 485290; further: potency means the concentration at half of the fitted maximal effect; nearly all actives have a fitted effect of over 40% in size
# Target sequence (Q9NUW8 whole entry, looked up): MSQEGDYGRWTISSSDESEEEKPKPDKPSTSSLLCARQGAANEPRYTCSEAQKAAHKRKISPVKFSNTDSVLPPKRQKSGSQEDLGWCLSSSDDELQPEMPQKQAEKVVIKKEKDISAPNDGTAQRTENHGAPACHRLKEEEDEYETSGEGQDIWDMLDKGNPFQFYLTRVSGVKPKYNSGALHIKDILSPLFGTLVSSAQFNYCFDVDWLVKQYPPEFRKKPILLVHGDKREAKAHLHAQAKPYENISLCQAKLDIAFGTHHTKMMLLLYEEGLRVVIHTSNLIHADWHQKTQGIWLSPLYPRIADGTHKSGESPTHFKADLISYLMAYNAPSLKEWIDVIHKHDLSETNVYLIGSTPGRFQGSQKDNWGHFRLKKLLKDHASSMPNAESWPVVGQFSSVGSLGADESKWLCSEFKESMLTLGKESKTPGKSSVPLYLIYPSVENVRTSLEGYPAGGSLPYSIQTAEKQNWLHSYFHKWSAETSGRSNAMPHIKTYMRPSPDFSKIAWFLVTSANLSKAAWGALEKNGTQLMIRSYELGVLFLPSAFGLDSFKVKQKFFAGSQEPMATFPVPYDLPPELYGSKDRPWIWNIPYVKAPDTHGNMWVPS
#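 AlphaScreen read-out: signal falls as enzyme removes the 3' tyrosine-FITC from a 5'-biotinylated DNA oligo (15 nM, 5 min, RT). Enzyme was E. coli-made recombinant Tdp1 at 1 nM, exposed to compound for 15 min beforehand; beads 10 ug/ml, 10 min.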
# CtBP-E1A inh: CtBP/E1A binding inhibition; AlphaScreen GST-E1A/His-CtBP binding, 1536-well; active compounds read low; activity change, % (concentration not given with the values); 340,000 tested, 0.49% active; AID 651724; in the data active means activity change below about -65%; inconclusive means mostly about -30% to -63%
#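 Protein mix (5X: 125 nM each GST-E1A, His-CtBP) was incubated with pinned compound 2 h at 37 deg C in dark, in 50 mM Tris pH 8.0 buffer with 300 mM NaCl. Glutathione donor and nickel acceptor beads followed; AlphaScreen signal read after 1 h.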
# IL1B secr inh: inflammasome signaling inhibition, IL-1 beta readout; 360,000 tested, 4.7% active; activity change, % at 57.5 µM; THP-1 LPS/ATP IL-1B secretion, AlphaLISA, 16 h; active compounds read low; AID 743279; in the data active means activity change below about -50%; inconclusive means mostly about -30% to -49%
#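 Secreted IL-1B measured by AlphaLISA bead assay after 16 h compound exposure of THP-1 cells; compounds (final up to 57.5 uM) added 1 h before LPS (250 ng/mL) and ATP (1.25 mM) stimulation; lower signal means less secretion.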
# DT40 TDP1 no CPT: qHTS for Inhibitors of human tyrosyl-DNA phosphodiesterase 1 (TDP1): qHTS in cells in absence of CPT | 420,000 tested, 15% active | Potency, µM (highest dose often 46.2 µM), without a hit: at the highest dose activity change, negative = growth inhibition, most hits filed as inhibitors | DT40 Tdp1-/- hTDP1 cells, no CPT, ATP luminescence, 48 h; further: potency means the concentration at half of the fitted maximal effect; nearly all actives have a fitted effect of over 55% in size
#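 Compound effects on proliferation are scored in DT40 Tdp1-/-;hTDP1 cells in the absence of CPT. ATP levels (CellTiter-Glo luminescence) are recorded after a ≥48 hr, 37 °C incubation.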
# The depositor's hits bear a star; i = inactive; ? = inconclusive; . = not tested or not shown; [ ] = another dose, or the depositor's remark. This is a sample that favours compounds with a hit; in the whole collection about 18% have one here. Unless noted, the call rests on the fitted dose curve; in most records, active means well fitted curve in the direction sought with a large enough effect; inconclusive means small, poorly fitted or top-dose-only effect, or another doubt; inactive means no such curve, though single readings can be large; an effect the other way counts as inactive or inconclusive. On the % scale 0 is the no-effect control and ±100 the full control effect.
SMILES,TDP1 cell CPT,Six1-Eya2 inh,TDP1 inh,CtBP-E1A inh,IL1B secr inh,DT40 TDP1 no CPT
CC(C)Cn1cc(NC(=O)NCc2ccccc2)c2ccccc2c1=O,?,.,2%,.,.,?
O=C(CSc1ncn[nH]1)CSc1ncn[nH]1,-8%,7,3%,2,2,-13%
Cc1ccc(/C=N/NC(=O)Cn2cnc3c2c(=O)n(C)c(=O)n3C)s1,-20%,-14,-5%,-10,0,?
CN(C)c1ccc(C(C(=O)NCC2CCCO2)N(Cc2ccco2)C(=O)c2snc(C(N)=O)c2N)cc1 (stereo unspecified),?,-1,.,-2,-3,?
O=C(Nc1noc2ccccc12)c1c(F)cccc1F,?,.,4%,.,.,-18%
COc1cc(OC)cc(-c2cc3nc(C)c(CCC(=O)Nc4ccc(F)c(Cl)c4)c(C)n3n2)c1,18µM*,.,7%,.,.,16µM*
O=C(c1cc2sccc2n1Cc1ccccc1)N1CCCc2ccccc21,?,-7,9%,0,-9,?
O=C(Nc1ccc2c(c1)OCO2)[C@@H]1CCCN1S(=O)(=O)c1cccc2cccnc12,?,0,-5%,1,17,-13%
COc1ccc(Cc2nc3ccc(C(=O)N(C)CCc4cnn(C)c4)cc3o2)cc1OC,?,0,3%,6,i,8.2µM*
COc1cc(S(=O)(=O)N2CCC(N3CCCCC3)CC2)ccc1-n1cnnn1,-1%,-8,6%,10,-14,-6%
Cc1sc2ncn(CC(=O)NCC(=O)N(C)C3CCCCC3)c(=O)c2c1C,7%,4,-1%,-1,-4,0%
O=S(=O)(NCC(c1cccnc1)N1CCN(Cc2ccccc2)CC1)c1ccc(F)cc1 (stereo unspecified),?,4,2%,0,0,-30%
CN(C)S(=O)(=O)c1ccc(NC(=O)CSc2nc3ccccc3n2-c2ccccc2)cc1,?,-13,5%,-6,-6,21µM*
CCOC(=O)C1=C(NC#N)OC(C)=C(C)C1c1ccc(O)cc1 (stereo unspecified),23µM*,1,8%,14,15,21µM*
COc1ccc(COC(=O)N/N=C2/C[C@@H](O)[C@@H](O)[C@@H]3[C@@H]4C(=O)N(C(C)(C)C)C(=O)[C@H]4CC[C@H]23)cc1,.,.,5%[21 µM],.,.,.
O=C(NCC1CCCO1)c1ccc2c(c1)N(Cc1ccc(F)cc1)CCS2 (stereo unspecified),?,-4,3%,.,-7,?
O=C(COc1ccccc1)Nc1ncccn1,-19%,0,-2%,5,-2,-1%
COc1ccc(N2CCN(C(=O)c3ccc(N(C)S(=O)(=O)c4ccc(C)cc4)cc3)CC2)cc1,16µM*,-30,4%,8,0,16µM*
O=C(Nc1ccc(Cl)cc1Cl)c1ccc2c(=O)n3c(nc2c1)CCC3,?,?,1%,?,-7,16µM*
CC(=O)O[C@H]1C2OC(=O)C(C)=C2[C@@H]2OC(=O)[C@]3(CCC4OC41C)OC23 (stereo partly specified),15µM*,0,1%,0,-72*,?
CCCCCCCCCNC(=O)[C@H](NC(=O)COc1ccccc1)[C@@H]1NC(C(=O)OC)C(C)(C)S1 (stereo partly specified),?,4,.,4,6,?
COc1cccc(N2CCN(C(=O)c3ccc(CS(=O)c4ccccc4Cl)o3)CC2)c1 (stereo unspecified),0.029µM*,24,10%,22,55,0.0052µM*
COc1ccc(-n2nnnc2-c2cccnc2)cc1,2%,2,3%,-2,19,-20%
CCCc1nc2cc(C)c(Br)c(C)n2c1CC1CCCCC1,4.1µM*,6,.,11,?,2.9µM*
Cc1nc(C(C)N(C)Cc2nc(-c3ccc4c(c3)OCO4)no2)c(C)s1 (stereo unspecified),23µM*,-6,3%,-14,-18,?
SMILES,TDP1 cell CPT,Six1-Eya2 inh,TDP1 inh,CtBP-E1A inh,IL1B secr inh,DT40 TDP1 no CPT
CCN1CCN(c2ccc(S(=O)(=O)N3CCCCC3)cc2NC(=O)c2cccc(C(F)(F)F)c2)CC1,?,3,1%[0.505 µM],-2,-72*,18µM*
Cc1ccc2c(c1)c1c(n2CC(O)Cn2ccnc2C)C(=O)CCC1 (stereo unspecified),?,-4,2%,0,-8,?
COc1cc2c(cc1OC)C(COc1cc(C)cc(C)c1)N(C(=O)C(C)(C)C)CC2 (stereo unspecified),?,.,5%,.,.,26µM*
Cc1ccc(-c2nc3cc(Cl)ccc3o2)cc1NC(=O)COc1ccccc1C,8.9µM*,.,.,.,.,11µM*
CC1c2cc3c(cc2CCN1C(=O)c1cccc(Cl)c1)OCCCO3 (stereo unspecified),7.3µM*,-2,3%,.,20,6.5µM*
Cc1ccc(C)c(C(C)NC(=S)NC2CCCCC2)c1 (stereo unspecified),26µM*,-4,4%,-1,31,?
CCOC(=O)C(C)n1cnc2c(nnn2Cc2ccc(Cl)cc2)c1=O (stereo unspecified),-17%,1,4%,8,1,-17%
Cc1nc([N+](=O)[O-])cn1CC(=O)c1ccc(OC(F)(F)F)cc1,-15%,10,.,1,23,-6%
Cc1ccc(OCC(=O)NNC(=O)CCC(=O)NCc2ccccc2)cc1,-14%,0,4%,41,?,-3%
O=C(Cc1ccccc1)NNc1c2ccccc2nc2ccccc12,21µM*,-12,8%,-2,18,?
O=C(CCC(=O)N1CCN(c2ccc(F)cc2)CC1)c1ccc(Cl)cc1,?,-3,2%,5,0,?
C/C=C/c1ccc(OCC(O)CN(C)Cc2ccc(SC)cc2)c(OC)c1 (stereo unspecified),?,-19,.,.,?,23µM*
CC12CCC(c3c1nc1ccccc1[n+]3[O-])C2(C)C (stereo unspecified),?,2,3%,0,3,18µM*
Cc1cccc(C(=O)N2CCN(c3ccccn3)CC2)c1,-23%,-1,0%,20,-12,-16%
O=S(=O)(NCCCCCNS(=O)(=O)c1c(F)cccc1F)c1ccc2c(c1)OCCO2,.,.,1%,.,.,.
Nc1ccc2c(c1)OCCOCCOCCOCCOCCO2,-4%,-2,3%,-2,23,0%
COc1cccc(CN2CCC2(C)C(=O)Nc2cccc(Oc3ccccc3)c2)c1OC (stereo unspecified),23µM*,0,.,0,-21,21µM*
C(=N\Nc1ccccn1)/c1cccnc1,4%,-1,.,.,41,0%
